The sample as a whole holds a higher share of hits than the screen did.
RE007 growth inh – less growth of the S. pombe RE007 Vpr strain; S. pombe RE007 Vpr strain, BacTiter-Glo ATP luminescence, 24 h; Potency, µM (series often up to 92.2 µM), for inactives: at the highest dose activity change, negative = less growth, hits mostly inhibitors; 0.21% of 360,000 active; AID 651644; active = well fitted falling curve with a large enough effect; inconclusive = small, poorly fitted or top-dose-only effect; inactive = no such curve, though single readings can be large or run the other way; note: potency is the fitted concentration of half-maximal effect; % is set by controls: 0 for no effect and ±100 for the full control effect; nearly all actives have a fitted effect of over 50% in size
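Fission yeast RE007 carrying one integrated HIV-1 vpr copy, seeded at OD 0.01 in PMG+AL medium with 23 nL pinned compound. Grown 24 h at 30 degrees; viability read by BacTiter-Glo luminescence after 5 min.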
LmPK inhibitor – inhibitors of Leishmania mexicana pyruvate kinase. 0.37% of 290,000 active. Potency, µM (highest dose often 57.5 µM), inactives show at the top dose activity change, negative = inhibition, actives largely listed as inhibitors. purified LmPK, Kinase-Glo ATP luminescence, 1 h. Q27686; note: potency is the fitted concentration of half-maximal effect; % is set by controls: 0 for no effect and ±100 for the full control effect
Target sequence (Q27686 whole entry, looked up): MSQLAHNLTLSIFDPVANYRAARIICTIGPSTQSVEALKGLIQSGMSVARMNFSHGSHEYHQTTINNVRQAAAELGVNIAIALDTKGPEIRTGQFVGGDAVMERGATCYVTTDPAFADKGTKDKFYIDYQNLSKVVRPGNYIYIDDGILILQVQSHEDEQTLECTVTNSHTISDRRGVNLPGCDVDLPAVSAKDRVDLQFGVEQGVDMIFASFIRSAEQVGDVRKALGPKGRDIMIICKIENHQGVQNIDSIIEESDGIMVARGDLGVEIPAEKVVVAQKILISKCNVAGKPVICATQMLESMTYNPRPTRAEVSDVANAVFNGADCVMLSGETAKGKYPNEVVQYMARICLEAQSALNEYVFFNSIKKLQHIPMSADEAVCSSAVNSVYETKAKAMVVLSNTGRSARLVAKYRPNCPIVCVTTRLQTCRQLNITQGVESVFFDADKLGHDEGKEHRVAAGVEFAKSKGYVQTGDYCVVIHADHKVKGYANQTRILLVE
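Kinase-Glo luminescence read after 1 h RT reaction of 0.1 nM LmPK with 0.5 mM PEP and 0.1 mM ADP. Activity scaled between uninhibited and enzyme-free controls.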
FBPA Giardia inh – inhibitors of Giardia lamblia fructose-1,6-bisphosphate aldolase; purified Giardia FBPA; Potency, µM (top dose mostly 59.6 µM), without a hit: top-dose activity, negative = inhibition, most hits filed as inhibitors; 0.71% of 290,000 active; AID 2451; note: potency is the fitted concentration of half-maximal effect; % is set by controls: 0 for no effect and ±100 for the full control effect; nearly all actives have a fitted effect of over 55% in size
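Giardia FBPA (40 nM reagent) was preincubated 10 min at RT with compound (up to 57.5 uM final), then substrate plus GAPDH/TPI/NAD/arsenate coupling system with diaphorase/resazurin was added; resorufin fluorescence (525/598 nm) was read after 20 min.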
Shiga inhibitor – Shiga toxin inhibition; inhibition, % at 38.7 µM; Vero cells, Shiga toxin protein synthesis inhibition reporter; 9.2% of 290,000 active; in the data active = inhibition mostly above about 28%, no sharp cut-off; inactive = mostly below about 43%; note: 0% is about no effect
CHX counter – affects cycloheximide protein synthesis inhibition readout, counter-screen; 12% of 300,000 active; max response, %; AID 2314; cell reporter, cycloheximide protein synthesis inhibition counterscreen; in the data active = max response mostly above about 13%, no sharp cut-off; inactive = mostly below about 14%; note: read at 38.3 µM for the half of the compounds with a filed dose; 0% is about no effect
Tb PYK inh – blocks Trypanosoma brucei pyruvate kinase; TbPYK enzyme, Kinase-Glo Plus ATP luminescence, 45 min; 0.12% of 410,000 active; Q57TT1; Potency, µM (top dose mostly 76.8 µM), inactives show at the top dose activity, negative = inhibition, hits mostly inhibitors; note: potency is the fitted concentration of half-maximal effect; % is set by controls: 0 for no effect and ±100 for the full control effect; nearly all actives have a fitted effect of over 50% in size
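Activity of T. brucei pyruvate kinase was followed by Kinase-Glo Plus luminescence after the enzyme reacted 45 min at room temperature with 130 uM ADP (final) and substrate. Test compounds were added before ADP at multiple concentrations.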
* = called active by the depositor; ? = inconclusive; . = not tested or not shown; [ ] = dose if it differs, or a comment. Unless noted, calls come from the whole dose curve; as a rule, active = well fitted curve in the direction sought with a large enough effect; inconclusive = small, poorly fitted or top-dose-only effect, or another doubt; inactive = no such curve, though single readings can be large; an effect the other way counts as inactive or inconclusive.

SMILES	RE007 growth inh	LmPK inhibitor	FBPA Giardia inh	Shiga inhibitor	CHX counter	Tb PYK inh
COc1cc(/C=N/NC(=O)c2cccc([N+](=O)[O-])c2)ccc1O	8%	3%	-11%	21	20	2%
CN(C)c1ccc(C=C2SC(=S)NC2=O)cc1	-10%	.	.	.	.	-13%
Cc1ccc(S(=O)(=O)Nc2ccc3nc(-c4cccn4C)[nH]c3c2)cc1	-7%	2%	-2%	37*	24*	0%
COc1ccccc1NC(=O)C1=C(C)Nc2nc(SCc3ccccc3)nn2C1c1cccnc1 (configuration not stated)	.	.	.	.	.	5%
Cc1cc(C)nc(-n2nc(C)c(Sc3ccc(F)cc3)c2N)n1	-6%	-18%	-9%	100*	39*	?
Cc1c(-c2ccccc2)nnn1-c1ccc(F)cc1F	3%	-1%	-5%	73*	45*	9%
COc1cccc(C(=O)Nc2sc3c(c2C#N)CCN(C(C)=O)C3)c1	0%	4%[11.5 µM]	?	47	25*	-8%
COc1cccc(OC)c1C(=O)Nc1cccc(C(=O)Nc2cccc(C(=O)O)c2)c1	-18%	0%	9%	-3	-1	7%
CC(=O)OCC(N)C(=O)c1ccccc1 (configuration not stated)	.	.	-7%	-3	-4	.
CC1=C(C(=O)N2CCOCC2)CC(CC(=O)NCc2cccc3ccccc23)C(=O)N1Cc1ccccc1 (configuration not stated)	-7%	.	.	.	.	-8%
Cc1cc(C)n(-c2ccc(Cl)c(C(=O)O)c2)n1	-5%	0%	-6%	46	44*	-4%
CC(C)(C)C(=O)OCc1nc(-c2ccc(F)cc2)cs1	5%	-5%	-5%	92*	42*	-1%
c1csc(-c2noc(CN3CCc4sccc4C3)n2)c1	1%	8%	-9%	39*	34*	5%
Cc1cccc(C(=O)NNC(=O)/C=C/C(=O)O)c1	-3%	-13%	2%	-6	2	4%
CCc1ccc2[nH]c(=O)c(CN(CC3CCCO3)C(=S)NCc3ccco3)cc2c1 (configuration not stated)	12%	2%	-14%	8	22*	-14%
Cc1cccc(/C(N)=N/OC(=O)c2ccc(Br)o2)c1	?	-23%	-5%	90*	91*	-17%
CC(C)(C)c1ccc(C(=O)O/N=C(\N)c2ccccn2)cc1	-2%	-16%	4%	-6	-4	-8%
C(=N\Nc1nc(Nc2ccccc2)nc(Nc2ccccc2)n1)/c1ccncc1	-3%	2%	1%	-9	-2	2%
CN1C(=O)c2ccc(C(=O)Nc3ccc4c(c3)OCO4)cc2C1=O	-6%	-4%	.	38	24*	1%
O=[N+]([O-])c1ccc(OCc2cnc(Cl)s2)cc1	1%	1%	0%	32	32*	1%
CCc1nn(CC(=O)NCCCN(CC(C)C)CC(C)C)c(=O)c2cc3sc(C)cc3n12	.	.	.	.	.	1%
COc1cc([N+](=O)[O-])ccc1NC(=S)NNC(=O)CCC(=O)Nc1ccccc1Cl	2%	-10%	.	28*	33*	-22%
CCN(CC)C(=O)Cn1cc(C(=O)C(=O)Nc2ccc3c(c2)OCCO3)c2ccccc21	18%	-2%	-11%	103*	48*	2%
Cn1c(O)c(N=NC(N)=S)c2ccccc21	.	.	.	.	.	-24%
O=[N+]([O-])c1cccc(-c2nnc(SCc3cccnc3)o2)c1	-3%	-1%	-1%	35	13*	-5%
SMILES	RE007 growth inh	LmPK inhibitor	FBPA Giardia inh	Shiga inhibitor	CHX counter	Tb PYK inh
CC(C)(C)OC(=O)N1CCCC(C(=O)Nc2ccc(C(=O)NCc3ccccc3)cc2)C1 (configuration not stated)	-2%	.	.	.	.	2%
CN1c2ccccc2C(=O)C(=C2SCCCS2)S1(=O)=O	-12%	0%	-13%	32	25*	-5%
Nc1c(C(=O)c2ccccc2)sc2nsc(SCCN3CCCC3)c12	-5%	-5%	1%	104*	40*	-2%
CC1CCCC2(C1)NC(=S)N(c1ccccc1)N2 (configuration not stated)	164%	-2%	-1%	28	28*	-11%
O=C(CNc1ccc(F)cc1)N/N=C1\CCc2ccccc21	-8%	5%	-6%	51	13	4%
CCSCc1nc2ccccn2c1Br	-17%	-6%	-17%	-5	16	-5%
COc1ccc(CNc2ccc(-c3ccccc3OC)nn2)cc1	-2%	-1%	4%	26	22*	3%
Cc1cccc(NC(=O)CCc2c(C)nc3nc(CNC(=O)c4cccc(F)c4)nn3c2C)c1	.	.	.	.	.	-2%
Cc1noc(C)c1COc1cccc(C(=O)OC(C)C(=O)Nc2ccc3c(c2)OCO3)c1 (configuration not stated)	-6%	9%	-5%	-7	-2	-2%
c1ccc(-c2cn3c(n2)SCC3)cc1	11%	4%	3%	50*	29*	4%
CCOc1ccc(NC(=S)NCc2ccc3c(c2)OCO3)cc1	18%	11%	-2%	23	9.1*	2%
CC(=O)OC[C@@H]1O[C@@H](O/N=C2/C[C@@H](O)[C@@H](O)[C@@H]3[C@H]4C(=O)N(c5ccc(F)cc5F)C(=O)[C@@H]4CC[C@H]23)[C@H](OC(C)=O)[C@H](OC(C)=O)[C@@H]1OC(C)=O	.	.	1%[12.9 µM]	.	.	.
Nc1nnc(N)c2ccccc12	46%	0%	1%	-13	2	-13%
CCCCOc1ccc(CSc2ncn[nH]2)cc1	-13%	1%	-8%	61	26*	-2%
COC(=O)/C(=C1/Oc2ccc(C)cc2S1)C(F)(F)F	-8%	-1%	2%	57*	25*	0%
COc1ccc(/C=C/C(=O)c2c(O)cc(C)oc2=O)c(OC)c1	0%	14µM*	-5%	8	24*	2%
CS/C(N)=N/N=C/c1ccc([N+](=O)[O-])cc1	0%	-11%	?	75*	30*	-6%
CC(C)NCc1nnc(-c2ccc(Cl)cc2)o1	1%	0%	-1%	32	20*	3%
CCOc1ccc(-c2nnc(NC3=NCCCCC3)o2)cc1	9%	-8%	2%	73*	41*	3%
Cn1c(=O)c2c(nc3n2CC(O)CN3c2ccc(O)cc2)n(C)c1=O (configuration not stated)	17%	-2%	3%	-1	0	6%
